Source: PubChem BioAssay (NCI)
Values joined by “and” are separate entries in the source; they are usually repeats but may differ in a detail not shown here. Equal values may be shown once. This is part of a sample that, as a whole, favours compounds with a hit. Of some 79,000 tested, about 15% had one in any assay. Where a structure was tested more than once in an assay, its records may differ in their call. Active and inactive are the calls of the source. No stated cut-off is given here; in the data, active means growth inhibition above about 70%; inactive means the rest.

How the values were obtained:
[1] = NCI Yeast Anticancer Drug Screen. Data for the mec2-1 strain (AID 157); details: S. cerevisiae mec2-1 strain, stronger effect = higher value
Summary of the method: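 Cells of the genetically defined mec2-1 yeast strain are incubated with test compound. Inhibition of growth is calculated against vehicle-treated controls.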

[2] = NCI Yeast Anticancer Drug Screen. Data for the rad14 strain (AID 159);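 further: 0% = growth of vehicle-treated control cultures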; details: S. cerevisiae rad14 strain growth inhibition, stronger effect = higher value
Summary of the method: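 Compound-treated yeast with a defined DNA-repair lesion; growth inhibition normalised to vehicle-treated cultures.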

[3] = NCI Yeast Anticancer Drug Screen. Data for the sgs1 mgt1 strain (AID 161);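 further: 0% = growth of cultures given vehicle only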; details: S. cerevisiae sgs1 mgt1 strain, stronger effect = higher value
Summary of the method: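 Genetically altered yeast, compound exposure, growth inhibition relative to vehicle.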

[4] = NCI Yeast Anticancer Drug Screen. Data for the CLN2oe strain (AID 163);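 further: 0% = growth of vehicle-only control cultures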; details: S. cerevisiae CLN2oe strain, stronger effect = higher value
Summary of the method: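 Strain altered in cell-cycle control, incubated with compound; growth compared to solvent-treated controls.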

[5] = NCI Yeast Anticancer Drug Screen. Data for the cln2 rad14 strain (AID 165);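 further: 0% = growth equal to vehicle treated cultures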; details: S. cerevisiae cln2 rad14 strain, stronger effect = higher value
Summary of the method: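 The screen exposed genetically defined yeast (cln2 rad14) to test compounds and scored growth inhibition relative to vehicle-treated controls.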

[6] = NCI Yeast Anticancer Drug Screen. Data for the bub3 strain (AID 167); details: S. cerevisiae bub3 mutant strain, stronger effect = higher value
Summary of the method: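 Growth of a checkpoint-deficient yeast mutant is measured after compound exposure. Values represent inhibition relative to vehicle.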

[7] = NCI Yeast Anticancer Drug Screen. Data for the mlh1 strain (AID 171);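 further: 0% = growth of vehicle-treated control cultures of the same strain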; details: S. cerevisiae mlh1 strain growth inhibition, stronger effect = higher value
Summary of the method: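 Yeast screen: mutant strain plus compound, growth scored against vehicle control wells.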

[8] = NCI Yeast Anticancer Drug Screen. Data for the sgs1 strain (AID 173);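 further: 0% = growth of vehicle-only control cultures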; details: S. cerevisiae sgs1 mutant, stronger effect = higher value
Summary of the method: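 Inhibition of yeast growth served as the measure. The mutant strain was treated with each compound, and growth was normalised to cultures receiving vehicle alone.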

[9] = NCI Yeast Anticancer Drug Screen. Data for the mlh1 rad18 strain (AID 175); details: S. cerevisiae mlh1 rad18 strain growth inhibition, stronger effect = higher value
Summary of the method: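 Compound-treated yeast growth, normalised to vehicle controls. Strain bears defined DNA repair mutations.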

[10] = NCI Yeast Anticancer Drug Screen. Data for the rad18 strain (AID 177); details: S. cerevisiae rad18 mutant growth inhibition, stronger effect = higher value
Summary of the method: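 Inhibition values reflect reduced yeast growth compared with vehicle-treated controls, using a strain engineered with a DNA damage repair defect.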

[11] = NCI Yeast Anticancer Drug Screen. Data for the rad52 strain (AID 147);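 further: 0% = growth of vehicle-treated control cultures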; details: S. cerevisiae rad52 mutant growth inhibition, stronger effect = higher value
Summary of the method: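 Genetically altered yeast (DNA damage repair defect) treated with compound; inhibition calculated relative to vehicle.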

[12] = NCI Yeast Anticancer Drug Screen. Data for the wt1 strain (AID 149);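 further: 0% = growth of vehicle-treated wt1 cultures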; details: S. cerevisiae wt1 strain (SPY 50644) growth inhibition, stronger effect = higher value
Summary of the method: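 Readout: yeast growth inhibition, normalised to vehicle controls, in the wt1 strain exposed to test compounds.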

[13] = NCI Yeast Anticancer Drug Screen. Data for the rad50EPP+ strain (AID 151);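 further: 0% = growth of vehicle-treated control cultures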; details: S. cerevisiae rad50 mutant strain, stronger effect = higher value
Summary of the method: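 Strain rad50EPP+; compound exposure; % growth inhibition vs vehicle.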

[14] = NCI Yeast Anticancer Drug Screen. Data for the mgt1 strain (AID 153); details: S. cerevisiae mgt1 mutant growth inhibition, stronger effect = higher value
Summary of the method: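 Read-out: yeast growth inhibition vs vehicle control. Strain mgt1, drawn from a panel altered in DNA damage repair or cell cycle control.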

[15] = NCI Yeast Anticancer Drug Screen. Data for the rad50 strain (AID 155);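 further: 0% = growth of vehicle-only cultures of the same strain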; details: S. cerevisiae rad50 strain growth inhibition, stronger effect = higher value
Summary of the method: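 Compounds were tested on a yeast strain with an engineered DNA damage repair alteration; the reported value is growth inhibition normalised to vehicle treatment.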

[16] = at 5.0 µM (retest, dose inferred, filed as 0.5)
[17] = at 50.0 µM (retest, dose inferred, filed as 5.0)

Measured: growth inhibition

C[Si](C)(C)/C=C/CCNC(C#N)c1ccccc1 (stereo unspecified)
active: [1]; [16] 98% | [1]; [17] 99% | [1]; at 50.0 µM 91.8% | [1]; at 100.0 µM 95% | [2]; at 100.0 µM 94% | [3]; [17] 97% | [3]; at 50.0 µM 92.7% | [4]; at 100.0 µM 93% | [5]; [17] 97% | [5]; at 50.0 µM 90.2% | [6]; [17] 95% | [6]; at 50.0 µM 90.1% | [6]; at 100.0 µM 93% | [7]; at 100.0 µM 95% | [8]; at 100.0 µM 94% | [9]; [16] 99% | [9]; [17] 99% | [9]; at 50.0 µM 90.3% | [10]; at 100.0 µM 92%
inactive: [1]; at 11.0 µM 43% | [1]; at 33.0 µM 23% | [2]; at 1.2 µM -6% | [2]; at 3.7 µM 3% | [2]; at 11.0 µM 37% | [2]; at 33.0 µM 52% | [3]; [16] -12% | [4]; at 1.2 µM 3% | [4]; at 3.7 µM 10% | [4]; at 11.0 µM 52% | [4]; at 33.0 µM 42% | [5]; [16] 32% | [6]; at 1.2 µM -8% | [6]; at 3.7 µM 7% | [6]; [16] 12% | [6]; at 11.0 µM 38% | [6]; at 33.0 µM 43% | [7]; at 1.2 µM -16% | [7]; at 3.7 µM -5% | [7]; at 11.0 µM 49% | [7]; at 33.0 µM 33% | [8]; at 1.2 µM -19% | [8]; at 3.7 µM -15% | [8]; at 11.0 µM 42% | [8]; at 33.0 µM 31% | [10]; at 1.2 µM -33% | [10]; at 3.7 µM -42% | [10]; at 11.0 µM 27% | [10]; at 33.0 µM 23%

Nc1ccn(C2OC(COP(=O)(O)O)C(O)C2O)c(=O)n1 (stereo unspecified)
78.3% (active) and -3% (inactive): [15]; at 50.0 µM
87.4% (active) and 16.2% (inactive): [3]; at 50.0 µM
inactive: [11]; at 1.2 µM -1% | [11]; at 3.7 µM 0% | [11]; at 11.0 µM 3% | [11]; at 33.0 µM 5% | [11]; at 100.0 µM 6% | [12]; at 1.2 µM -11% | [12]; at 3.7 µM 1% | [12]; at 11.0 µM 2% | [12]; at 33.0 µM 0% | [12]; at 100.0 µM 1% | [13]; at 1.2 µM -5% | [13]; at 3.7 µM -2% | [13]; at 11.0 µM 8% | [13]; at 33.0 µM 37% | [14]; at 1.2 µM 2% | [14]; at 3.7 µM 4% | [14]; at 11.0 µM 2% | [14]; at 33.0 µM 3% | [14]; at 100.0 µM 14% | [15]; at 1.2 µM 0% | [15]; at 3.7 µM 9% | [15]; [16] 38% | [15]; at 11.0 µM 11% | [15]; at 33.0 µM 33% | [15]; [17] 42% | [15]; at 100.0 µM 52% | [1]; at 1.2 µM 0% | [1]; at 3.7 µM 5% | [1]; [16] 3% | [1]; at 11.0 µM 8% | [1]; at 33.0 µM 11% | [1]; [17] 19% | [1]; at 50.0 µM -9.35% and -12.8% | [1]; at 100.0 µM -3% | [2]; at 1.2 µM -1% | [2]; at 3.7 µM 6% | [2]; at 11.0 µM 4% | [2]; at 33.0 µM 5% | [2]; at 100.0 µM 7% | [3]; [16] 47% | [4]; at 1.2 µM -4% | [4]; at 3.7 µM -2% | [4]; at 11.0 µM -6% | [4]; at 33.0 µM -15% | [4]; at 100.0 µM -5% | [5]; [16] -4% | [5]; [17] -10% | [5]; at 50.0 µM -40.1% and -51.6% | [6]; at 1.2 µM -2% | [6]; at 3.7 µM -6% | [6]; [16] -5% | [6]; at 11.0 µM -5% | [6]; at 33.0 µM -12% | [6]; [17] -4% | [6]; at 50.0 µM -32.9% and 0.5% | [6]; at 100.0 µM -10% | [7]; at 1.2 µM 1% | [7]; at 3.7 µM 8% | [7]; at 11.0 µM 0% | [7]; at 33.0 µM 7% | [7]; at 100.0 µM 26% | [8]; at 1.2 µM 21% | [8]; at 3.7 µM 43% | [8]; at 11.0 µM 68% | [9]; [16] 13% | [9]; [17] -5% | [9]; at 50.0 µM 21.4% and -23.4% | [10]; at 1.2 µM -1% | [10]; at 3.7 µM -4% | [10]; at 11.0 µM -8% | [10]; at 33.0 µM -15% | [10]; at 100.0 µM -22%
active: [13]; at 100.0 µM 72% | [3]; [17] 75% | [8]; at 33.0 µM 82% | [8]; at 100.0 µM 86%
